PubChem BioAssay (NCI)
The panel holds about 83,000 compounds, 20% with a hit somewhere; the sample as a whole holds those more often.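 Growth was measured after 48 h exposure to one concentration of compound in 96-well plates. Values under 10 count as active.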 Calls of active or inactive are those of the source.

Key:
Assay in all cases: NCI-60 one-dose screen, 48 h (100 = growth as untreated, 0 = no growth, -100 = all killed)
Conditions in all cases: 10 µM unless noted
[1] = system: SR leukemia
[2] = system: RPMI-8226 leukemia
[3] = system: OVCAR-8 ovarian
[4] = system: OVCAR-5 ovarian
[5] = system: OVCAR-4 ovarian
[6] = system: SK-OV-3 ovarian
[7] = system: IGROV1 ovarian
[8] = system: OVCAR-3 ovarian
[9] = system: HS 578T breast
[10] = system: NCI/ADR-RES ovarian
[11] = system: T-47D breast
[12] = system: BT-549 breast
[13] = system: MDA-MB-435 melanoma
[14] = system: SW-620 colon
[15] = system: MCF7 breast
[16] = system: HCT-116 colon
[17] = system: HCC-2998 colon
[18] = system: KM12 colon

Measured: growth

COc1ccc(/C(C)=N/NC(=O)CSc2nc3ccccc3c(=O)n2CCc2ccc(S(N)(=O)=O)cc2)cc1
active: [2] 5.61% | [3] -12.9% | [5] -54.1% | [6] -31.8% | [16] -47%
inactive: [1] 40.2% | [4] 55% | [7] 19.1% | [8] 16.6% | [9] 29.5% | [10] 79.4% | [11] 22.3% | [12] 64.2% | [13] 16.7% | [14] 54.6% | [15] 59.1% | [17] 74.8% | [18] 25.1%

COc1cc(OC)c(Cl)cc1N
inactive: [1] 109% | [2] 104% | [3] 104% | [4] 111% | [5] 109% | [6] 100% | [7] 114% | [8] 103% | [9] 77.9% | [10] 109% | [11] 98.8% | [12] 123% | [13] 98.2% | [14] 102% | [15] 95.5% | [16] 106% | [18] 107%

COc1cc(NCC(O)CN(CC(C)C)CC(C)C)c2ncccc2c1 (centres undefined)
inactive: [1] 50.6% | [2] 37.6% | [3] 63.3% | [4] 101% | [5] 19.5% | [6] 87.4% | [7] 74.3% | [8] 47.4% | [9] 84.7% | [10] 92.4% | [12] 95.2% | [13] 107% | [14] 74.9% | [16] 80.2% | [18] 96%
active: [11] 1.96% | [15] -25.6%

C=C(c1ccc(C(=O)NCCCn2ccnc2)cc1)c1cc2c(cc1C)C(C)(C)CCC2(C)C
active: [1] -27.2% | [6] 4.17% | [7] 7.28% | [10] 5.05% | [11] -16.9% | [13] -27%
inactive: [2] 22.7% | [3] 40% | [4] 33.3% | [5] 37% | [8] 25.7% | [9] 59.7% | [12] 39.7% | [14] 16.5% | [15] 35.5% | [17] 26.8% | [18] 24.5%

CCCCCN(CCCCC)C(=O)C(CCC(=O)O)NC(=O)c1ccc(Cl)c(Cl)c1 (centres undefined)
inactive: [1] 94.4% | [2] 118% | [3] 106% | [4] 102% | [5] 115% | [6] 114% | [7] 107% | [8] 113% | [9] 102% | [10] 106% | [11] 102% | [12] 132% | [13] 112% | [14] 106% | [15] 96.7% | [16] 112% | [18] 114%

Cc1cccc2nc3ccccc3c(Nc3ccc(NS(C)(=O)=O)cc3)c12
inactive: [2] 52.3% | [3] 39.8% | [4] 62.1% | [5] 77.5% | [6] 41% | [7] 43.1% | [8] 74.3% | [9] 87.8% | [10] 80.8% | [11] 37.1% | [12] 81.7% | [13] 78.6% | [14] 34.2% | [15] 24.8% | [16] 31.8% | [17] 75.5% | [18] 55.5%
active: [1] -3.06%

COc1cc(/C=C\c2cc(/C=C\c3ccc(O)c(OC)c3)n(C(=O)Nc3ccc(C(F)(F)F)cc3)n2)ccc1O
active: [2] -0.214% | [3] 0.433% | [16] -53.7%
inactive: [1] 13.2% | [4] 115% | [5] 76.7% | [6] 66.1% | [7] 42.8% | [8] 13.8% | [9] 51.9% | [10] 51.7% | [11] 47.4% | [12] 19% | [13] 27.8% | [14] 18% | [15] 22.9% | [17] 103% | [18] 41.4%

Oc1ccc(-c2nc3ccccc3s2)cc1CN(Cc1ccccn1)Cc1ccccn1
active: [1] 7.98% | [3] 9.43% | [6] 7% | [10] -37.2%
inactive: [2] 13.2% | [4] 40.9% | [5] 18% | [7] 15% | [8] 26.2% | [9] 41.6% | [11] 12.8% | [12] 18.5% | [13] 26.6% | [14] 20.1% | [15] 14.8% | [16] 15.5% | [18] 24.8%

CS(=O)(=O)c1ccc(Cl)c([N+](=O)[O-])c1
active: [8] 9.6%
inactive: [1] 18.6% | [2] 70.3% | [3] 107% | [4] 108% | [5] 111% | [6] 104% | [7] 38.5% | [9] 73.3% | [10] 101% | [11] 104% | [12] 111% | [13] 99.1% | [14] 67.9% | [15] 107% | [16] 105% | [17] 109% | [18] 75.3%

C=C1C(=O)O[C@H]2[C@H]1CC/C(COC(=O)NCc1c[nH]c3ccc(OC)cc13)=C\CC[C@@]1(C)O[C@@H]21
active: [1] 8.82% | [2] -25.8% | [7] -21.7% | [8] -84.2% | [11] -52% | [12] -24% | [14] -57.6% | [15] 5.33% | [16] -79.4%
inactive: [3] 21.3% | [4] 45.2% | [5] 19.9% | [6] 68.3% | [9] 61.8% | [10] 73.1% | [13] 22.3% | [18] 51.3%

CC(C)CC(=O)C(CCc1ccccn1)C(C)C (centres undefined)
inactive: [1] 108% | [2] 95.8% | [3] 105% | [4] 105% | [5] 111% | [6] 120% | [7] 114% | [8] 118% | [9] 97.8% | [10] 102% | [11] 96.3% | [12] 108% | [13] 104% | [14] 104% | [15] 104% | [17] 106% | [18] 113%

COc1ccc(-c2ccc(-c3ccc(C(=N)N)s3)s2)cc1
active: [1] -40.6% | [2] -57.5% | [3] -66.9% | [4] -92.6% | [5] -56.4% | [6] -88.9% | [7] -57.2% | [8] -80.8% | [9] -56.8% | [10] -61.7% | [11] -64% | [12] -81.3% | [13] -78.1% | [14] -69.1% | [15] -50.1% | [16] -47.8% | [17] -81% | [18] -86.8%

CC(C)C/C=C/C=C/C(=O)N[C@@H](CC(N)=O)C(=O)N[C@@H]1C(=O)N[C@H](c2ccc(O)cc2)C(=O)N[C@H](CCCN)C(=O)N[C@H]([C@@H](C)O)C(=O)N[C@H](c2ccc(O)cc2)C(=O)N[C@H](c2ccc(O)cc2)C(=O)N[C@H]([C@H](C)O)C(=O)N[C@H](Cc2ccccc2)C(=O)N[C@H](CCCN)C(=O)N[C@H](c2ccc(O[C@H]3O[C@@H](CO)[C@@H](O)[C@@H](O)[C@H]3O[C@@H]3O[C@H](CO)[C@H](O)[C@H](O)[C@@H]3O)cc2)C(=O)N[C@H]([C@H](C)O)C(=O)N[C@H](c2ccc(O)cc2)C(=O)NCC(=O)N[C@H](CC(C)C)C(=O)N[C@H](C)C(=O)N[C@H](c2ccc(O)c(Cl)c2)C(=O)O[C@@H]1C(N)=O
active: [12] -2.76%
inactive: [1] 33.1% | [2] 109% | [3] 63.9% | [4] 36.2% | [5] 117% | [6] 87.4% | [7] 96.6% | [8] 117% | [9] 67.3% | [10] 96.9% | [11] 94.9% | [13] 57.2% | [14] 96.3% | [15] 54.9% | [16] 20.4% | [17] 104% | [18] 44.3%

Clc1ccc(C2=NN[C@H](c3cn(-c4ccccc4)nc3-c3ccccc3)C2)cc1
inactive: [1] 104% | [2] 87.5% | [3] 33.6% | [4] 83.6% | [5] 68.1% | [6] 61.6% | [7] 79.5% | [8] 58.6% | [9] 74.2% | [10] 55.9% | [11] 46.4% | [12] 92.7% | [13] 47.3% | [14] 48.7% | [15] 66.2% | [17] 90.7% | [18] 74%

Cc1ccc(NC(=O)c2cc(NCc3cc(O)ccc3O)ccc2O)cc1
inactive: [1] 20.3% | [2] 20.2% | [3] 81.8% | [4] 125% | [5] 89.1% | [6] 98.6% | [7] 97.9% | [8] 71% | [9] 86.4% | [10] 95.8% | [11] 75.6% | [12] 63.8% | [13] 106% | [14] 106% | [15] 75.7% | [17] 106% | [18] 91%

CCN(CC)Cc1cc(Nc2ccnc3ccc(OC)cc23)ccc1O
inactive: [2] 48.5% | [3] 28.4% | [4] 55% | [5] 55.3% | [6] 73.6% | [7] 23.8% | [8] 50.8% | [9] 77.2% | [10] 35.8% | [12] 55.2% | [13] 47.6% | [14] 27.5% | [15] 22.9% | [16] 16.2% | [17] 32.8% | [18] 42.2%
active: [1] 7.65% | [11] -43.9%
